Source: PubChem (National Center for Advancing Translational Sciences (NCATS))
HT1080-NT tox – kills 2HG-producing HT-1080-NT fibrosarcoma cells. HT-1080-NT fibrosarcoma viability, CellTiter-Glo ATP luminescence, 48 h. Potency, µM (series often up to 46.1 µM), for inactives: at the highest dose activity, negative = less viability, actives largely listed as cytotoxic. AID 686970. 360,000 compounds, 1.6% hits;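 also: NT is the 2HG producing partner of a matched IDH1 knockdown line; potency is read from the fitted curve at half-maximal effect; 0% = DMSO-treated cells and -100% = media-only wells without cells; nearly all actives have a fitted effect of over 55% in size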
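HT-1080-NT fibrosarcoma cells (2HG-overproducing), 750 cells/well in RPMI with 5% FBS, dosed after 2 h and incubated 48 h at 37C. CellTiter-Glo luminescence normalized to DMSO and no-cell wells; concentration-response curves fitted and classed.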
HT1080 IDH1KD tx – HT-1080 IDH1 knockdown cell toxicity (counter line); Potency, µM (doses to about 46.1 µM), without a hit: at the top dose activity, negative = toxicity, hits mostly cytotoxic; AID 686971; HT-1080 IDH1 knockdown viability, ATP luminescence, 48 h; 360,000 compounds, 2% hits;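 also: potency is read from the fitted curve at half-maximal effect; 0% = DMSO wells and -100% = cell-free medium wells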
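Assay cells: HT-1080 with IDH1 knockdown, 750 per well, RPMI/5% FBS. Exposure: 48 h at 37 °C following 2 h pre-incubation. Read: CellTiter-Glo luminescence; fitted concentration-response, curve class assigned.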
IL1B secr inh – inflammasome signaling inhibition, IL-1 beta readout | THP-1 LPS/ATP IL-1B secretion, AlphaLISA, 16 h; hits give low values | activity change, % at 57.5 µM | 360,000 compounds, 4.7% hits; in the data active = activity change below about -50%; inconclusive = mostly about -30% to -49%
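THP-1 cells pretreated 1 hr with compounds (up to 57.5 uM final), then stimulated with LPS (250 ng/mL final) plus ATP (1.25 mM final); secreted IL-1B measured by AlphaLISA after 16 hr, decreased signal indicating inhibition.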
TDP1 cell CPT – DT40-hTDP1 cell growth loss with CPT; 420,000 compounds, 12% hits; chicken DT40 Tdp1-/-;hTDP1 cells + 20 nM CPT, ATP luminescence, 48 h; Potency, µM (series often up to 46.2 µM), for inactives: top-dose activity change, negative = growth inhibition, most hits filed as inhibitors; AID 686979; also: potency is read from the fitted curve at half-maximal effect; nearly all actives have a fitted effect of over 55% in size
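Cell growth measured by CellTiter-Glo luminescence after a minimum 48 h, 37 C compound exposure with 20 nM CPT in Tdp1-knockout DT40 cells stably expressing hTDP1, seeded 400/well; qHTS titration format.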
TDP1 cell noCPT – qHTS for Inhibitors of human tyrosyl-DNA phosphodiesterase 1 (TDP1): qHTS in cells in absence of CPT; DT40 Tdp1-/- hTDP1 cells, no CPT, ATP luminescence, 48 h; Potency, µM (top dose mostly 46.2 µM), for inactives: at the top dose activity change, negative = growth inhibition, hits mostly inhibitors; 420,000 compounds, 15% hits; AID 686978, 2013; also: potency is read from the fitted curve at half-maximal effect; nearly all actives have a fitted effect of over 55% in size
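Chicken DT40 Tdp1-/- cells stably complemented with human TDP1 were seeded at 400 cells/well with DMSO in place of 20 nM camptothecin. After compound pinning, cells grew at least 48 hr at 37 °C; viability read by CellTiter-Glo luminescence.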
* = called active by the depositor; ? = inconclusive; nt = no result shown; ! = repeats disagree; [ ] = dose if it differs, or a comment. Only some compounds are listed: those with a hit (about 19% of all), similar ones and a draw of the others. Unless noted, calls follow the shape of the dose curve; as a rule, active = well fitted curve in the direction sought with a large enough effect; inconclusive = small, poorly fitted or top-dose-only effect, or another doubt; inactive = no such curve, though single readings can be large; an effect the other way counts as inactive or inconclusive. Unless noted, % is scaled to controls: 0 for no effect and ±100 for the full control effect.

SMILES | HT1080-NT tox | HT1080 IDH1KD tx | IL1B secr inh | TDP1 cell CPT | TDP1 cell noCPT
CCOC(=O)c1ccc2oc(=O)n(Cc3ccccc3)c2c1 | nt | nt | nt | -27.7% | -23.0%
Cc1noc(C)c1C(=O)N1CCC2(CC1)CN(C(=O)Nc1cccc(F)c1)C2 | nt | nt | nt | -7.1% | -0.5%
O=c1[nH]cnc2c1sc1nc(C(F)F)cc(-c3ccccc3)c12 | -9.0% | -5.1% | 46.2 | -20.8% | -24.1%
CNC(=O)NC(=O)CN1C(=O)NC2(CCOc3ccccc32)C1=O (centres undefined) | -1.3% | 5.9% | 10.5 | 22.0% | -1.3%
O=C(NCCC1CCCCN1S(=O)(=O)c1ccccc1)C(=O)NCc1ccc(F)cc1 (centres undefined) | -8.4% | -8.4% | -24.6 | ? | 18.4µM*
CC1(C(=O)NCc2cccc(C(F)(F)F)c2)CCN1Cc1cc2ccccc2o1 (centres undefined) | ? | ? | ? | 25.9µM* | 18.4µM*
N#Cc1nc(N2CCCCC2)nc(N2CCCCC2)n1 | nt | nt | nt | ? | 12.6µM*
Cc1noc(C)c1COc1ccccc1C(=O)N1CCN(c2cccc(C(F)(F)F)c2)CC1 | ? | ? | -10.2 | 5.17µM* | 4.61µM*
COc1ccc(NC(=O)CSc2nnc(NC(=O)c3ccco3)s2)cc1OC | -1.7% | 8.5% | 0.0 | 1.1% | -2.5%
COc1ccc(NC(=O)CCS(=O)(=O)c2cc3c4c(c2)CCN4C(=O)CC3)cc1OC | nt | nt | nt | -15.7% | -4.0%
CCOC(=O)c1ccc(NC(=O)C2Cc3ccccc3CN2S(=O)(=O)c2ccc(Cl)cc2)cc1 (centres undefined) | nt | nt | nt | ? | 16.4µM*
c1ccc(N2CCN(c3nc(-c4ccccn4)nc4ccccc34)CC2)cc1 | -13.9% | -29.5% | -20.7 | 4.11µM* | 4.61µM*
COc1cccc(C(C)(O)c2nc(-c3ccc(OC)c(OC)c3)cs2)c1 (centres undefined) | -21.1% | ? | -25.1 | ? | ?
Cc1ccc(S(=O)(=O)c2nnn3c2nc(N2CCCC2)c2sccc23)cc1 | nt | nt | nt | -7.7% | 0.3%
COc1ccc(CCN2C(=O)COc3ccccc3C2C(=O)Nc2ccc3c(c2)OCCO3)cc1OC (centres undefined) | 14.0% | 10.0% | 15.9 | ? | 20.6µM*
CCc1nnc(NS(=O)(=O)c2ccc(N=Cc3c(C)[nH]n(-c4ccc(C)c(C)c4)c3=O)cc2)s1 | ? | 20.6µM* | 10.3 | 2.06µM* | 8.2µM*
Cc1cc(C)c2c(=O)c3c(oc2c1)C(=O)N(Cc1ccco1)C3c1ccc(F)cc1 (centres undefined) | nt | nt | nt | -2.0% | 1.0%
OC1CNc2c(ccc3ccccc23)C1 (centres undefined) | 14.8% | 11.5% | -4.1 | -0.8% | -1.0%
C/C(CC(=O)Nc1ccc(N(C)C)cc1)=N\NC(=O)c1cnccn1 | 3.3% | -3.2% | 0.0 | -5.0% | ?
COCCNC(=O)C(=O)NCCN1CCNCC1 | 11.2% | 4.7% | 2.8 | 0.2% | 2.7%
COc1cc2c(NC3CCN(C)CC3)nc(N3CCCN(C)CC3)nc2cc1O | -2.4% | 9.5% | nt | 12.6% | -20.4%
CC(NC(=O)c1ccco1)c1nnc2n1CCN(Cc1ccc(Cl)cc1)CC2 (centres undefined) | nt | nt | nt | 12.9%[9.04 µM] | 2.0%
COc1ccc(/C=N/NC(=O)c2cccc([N+](=O)[O-])c2)cc1OC(=O)c1ccccc1 | -26.5% | ? | 54.7 | 16.4µM* | 14.6µM*
O=C1OC(CN2CCOCC2)CN1N=Cc1ccc([N+](=O)[O-])o1 (centres undefined) | -25.6% | ? | 11.8 | 14.6µM* | ?
COc1cc2nc(N3CCCN(C)CC3)nc(NC3CCN(C)C3)c2cc1OC (centres undefined) | nt | nt | nt | 12.6µM* | 17.8µM*
OC(CNC1CCCCC1)CNC1CCCCC1 | -8.5% | -7.4% | -19.9 | ? | -26.4%
O=C1CCN(Cc2cccc(C(F)(F)F)c2)CCN1Cc1ccccn1 | nt | nt | nt | 4.0%[9.04 µM] | -7.6%
CCOc1cc(-c2nnc(SCC(=O)Nc3ccc(F)c(F)c3)nc2-c2ccc(OC)c(OCC)c2)ccc1OC | nt | nt | nt | -18.3% | -22.4%
O=C(Nc1nc2ccccc2[nH]1)c1cccc([N+](=O)[O-])c1 | ? | 16.9% | -3.6 | -3.2% | ?
